Data reported in PubChem BioAssay AID1053117 (Broad Institute, 2014).
Measured potencies and affinities stand elsewhere. The source made the active and inactive calls.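 Rule for the calls: active = compounds lowering cell ATP signal with a fitted half-effect dose at most twice the top valid dose; inconclusive = flat curve with 30 to 70% signal loss, or bad fit; inactive = wrong direction, flat within 30%, or weaker than limit.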

Experiment: HEK293 cell cytotoxicity, dose response, cytotoxicity control, cherry-picks, set 5 (AID 1053117);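 note: more negative means greater loss of ATP signal and more cytotoxicity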
Conditions: HEK293T viability, CellTiter-Glo ATP luminescence, 72 h; series mostly up to 26 µM
For CC(C)C(=O)Nc1ccc2c(c1)C(=O)N(C)[C@@H]1CC[C@H](CC(=O)O)O[C@@H]1CO2, the outcome was “inactive”.
With C[C@@H]1CN([C@H](C)CO)C(=O)c2cc(NC(=O)C3CCCCC3)ccc2O[C@@H]1CN(C)Cc1ccc(-c2ccccc2)cc1 the outcome was “inactive”.
With COCC(=O)Nc1ccc2c(c1)C(=O)N(C)[C@@H]1CC[C@@H](CC(=O)NCc3ccccc3Cl)O[C@H]1CO2 the outcome was “inactive”.
For COC(=O)c1c(NC(=O)CN2CCN(c3ccccc3Cl)CC2)sc(C)c1C, the outcome was “inactive”.
For COCC(=O)Nc1ccc2c(c1)C(=O)N(C)[C@H]1CC[C@@H](CC(=O)NCc3ccccc3Cl)O[C@@H]1CO2, the outcome was “inactive”.
For C[C@H]1CN([C@@H](C)CO)C(=O)c2cccc(NC(=O)Nc3ccc(C(F)(F)F)cc3)c2O[C@H]1CN(C)C(=O)Nc1cccc2ccccc12, the outcome was “inactive”.
With O=C(CCNS(=O)(=O)c1cccc2nonc12)NC1CCCc2ccccc21 (stereo not drawn) the outcome was “inactive”.
With C[C@@H]1CN([C@@H](C)CO)C(=O)c2cc(NC(=O)CCCN(C)C)ccc2O[C@H]1CN(C)Cc1ccc(-c2ccccc2)cc1 the outcome was “inactive”.
For O=C(CSc1nc2ncc(Cl)cc2[nH]1)c1c[nH]c2ccccc12, the outcome was “inactive”.
With C[C@@H]1CN([C@H](C)CO)C(=O)c2cc(NC(=O)CCCN(C)C)ccc2O[C@H]1CN(C)Cc1ccc(-c2ccccc2)cc1 the outcome was “inactive”.
With N#C[C@@H]1[C@H](c2ccccc2C2=CCCCC2)[C@@H](CO)N1S(=O)(=O)c1ccccc1 the outcome was “inactive”.
For C[C@H](CO)N1C[C@H](C)[C@@H](CN(C)Cc2ccc(-c3ccccc3)cc2)Oc2ccc(NC(=O)CCCN(C)C)cc2C1=O, the outcome was “inactive”.
In the case of Cc1ccc(O)c(-c2cc(-c3cccc(Br)c3)n[nH]2)c1, the outcome was “inactive”.
In the case of Cc1ccc(NC(=O)COC(=O)c2cc(Cl)ccc2[N+](=O)[O-])c(C)c1, the outcome was “inactive”.
With CC1CN(C(=O)c2cc3c(=O)n4ccccc4nc3n2C)CC(C)O1 (stereo not drawn) the outcome was “inactive”.
With Fc1cnc(N2CCN(c3ccccc3)CC2)nc1N1CCN(c2ccccc2)CC1 the outcome was “inactive”.
For Cc1cccc(NC(=O)Nc2ccc(S(=O)(=O)Nc3onc(C)c3C)cc2)c1, the outcome was “inactive”.
In the case of COC(=O)C[C@@H]1CC[C@H]2[C@@H](COc3ccc(NC(=O)Cc4cccs4)cc3C(=O)N2C)O1, the outcome was “inactive”.
With C[C@@H]1CN([C@@H](C)CO)C(=O)c2cc(-c3ccncc3)cnc2O[C@@H]1CN(C)C(=O)Cc1cccnc1 the outcome was “inactive”.
For O=C(CCC(=O)c1cccs1)NCc1cccnc1, the outcome was “inactive”.
For N#Cc1ccc(-c2ccc3c(c2)[C@@H]2[C@@H](CCN2S(=O)(=O)c2ccccc2F)[C@H](CO)N3)cc1, the outcome was “inactive”.
In the case of COc1ccccc1CNc1nc(NCc2cnc(C)cn2)c2sccc2n1, the outcome was “inactive”.
In the case of COCC(=O)Nc1ccc2c(c1)C(=O)N(C)[C@H]1CC[C@H](CC(=O)NCc3ccccc3Cl)O[C@H]1CO2, the outcome was “inactive”.
For O=C(Nc1ccccc1F)N1C[C@@H]2[C@H](c3ccccc31)[C@H](CO)N2C(=O)C1CC1, the outcome was “inactive”.
In the case of CCCCOc1ccc(C(C)NC(=O)C2CCCN(S(=O)(=O)CCC)C2)cc1 (stereo not drawn), the outcome was “inactive”.
For Cc1ccc(S(=O)(=O)N2CC[C@@H]3[C@H](CO)Nc4ccc(-c5cccc(C(=O)N(C)C)c5)cc4[C@@H]32)cc1, the outcome was “inactive”.
In the case of C[C@H](CO)N1C[C@H](C)[C@@H](CN(C)Cc2ccccc2)Oc2ncc(-c3ccccc3)cc2C1=O, the outcome was “inactive”.
In the case of C[C@@H]1CN([C@@H](C)CO)C(=O)c2cc(-c3ccccc3)cnc2O[C@@H]1CN(C)C(=O)c1cccc(F)c1, the outcome was “inactive”.
For C[C@H](O)C#Cc1ccc2c(c1)O[C@H](CN(C)C)[C@H](C)CN([C@H](C)CO)S2(=O)=O, the outcome was “inactive”.
For C[C@H]1CN([C@@H](C)CO)C(=O)c2cc(-c3ccccc3)cnc2O[C@H]1CN(C)Cc1ccccc1, the outcome was “inactive”.
In the case of C[C@H](CO)N1C[C@H](C)[C@@H](CN(C)Cc2ccc(-c3ccccc3)cc2)Oc2ccc(NC(=O)C3CCCCC3)cc2C1=O, the outcome was “inactive”.
In the case of COc1cccc(S(=O)(=O)N2CC[C@@H]3[C@H]2c2cc(-c4ccc(C#N)cc4)ccc2N[C@@H]3CO)c1, the outcome was “inactive”.
In the case of COC(=O)C[C@H]1CC[C@H]2[C@@H](COc3ccc(NC(=O)Cc4cccs4)cc3C(=O)N2C)O1, the outcome was “inactive”.
